# The list is not random: actives were taken first. Their share in the collection is about 1.4%.
# Bcl-xL primary = blocks human Bcl-xL binding to Bim BH3 peptide; 320,000 compounds, 0.7% hits; AID 2129; GST-Bcl-xL / FITC-Bim BH3 peptide fluorescence polarization; inhibition, % at 10.9 µM; Q07817;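 active = inhibition above the mean of all tested compounds plus 3 SD, cutoff set per campaign, cut at about 30% in these data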;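 also: 0% = DMSO wells and 100% = unlabeled Bim-BH3 peptide competitor; inhibitors lower millipolarization by displacing the labeled peptide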
# Target sequence (Q07817 whole entry, looked up): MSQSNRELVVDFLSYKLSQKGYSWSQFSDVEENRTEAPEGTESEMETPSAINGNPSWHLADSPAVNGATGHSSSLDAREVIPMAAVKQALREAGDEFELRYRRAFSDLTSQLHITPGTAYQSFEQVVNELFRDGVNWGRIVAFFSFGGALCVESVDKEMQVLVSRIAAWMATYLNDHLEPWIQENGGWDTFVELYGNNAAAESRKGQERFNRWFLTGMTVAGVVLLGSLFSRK
# MEX-5 binding = C. elegans MEX-5 TCR-2 RNA binding activity; MEX-5/FITC-TCR2 RNA binding, fluorescence polarization; stronger effect = lower value; Q9XUB2; AID 1832; 300,000 compounds, 0.38% hits; activity score (negative = inhibition of binding), % at 10 µM;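 active = inhibition past about -25% in most replicates, and total fluorescence under double the plate's negative control median, limit read from the data; inconclusive = replicates evenly split on the limit, or fluorescence at least double controls; inactive = too little inhibition in most replicates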;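 also: 0% = DMSO and -100% = 5 µM competing unlabeled TCR2 RNA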
# GLD-1 TGE inh = GLD-1-TGE RNA interaction inhibition (C. elegans). inhibition, % at 5.96 µM. 320,000 compounds, 0.44% hits. Q17339. AID 2280. purified GLD-1 + fluorescein TGE RNA, fluorescence polarization;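 active = percent inhibition above a per-plate cutoff, the plate mean of test compounds plus 3 SD, cut at about 30% in these data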;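 also: 0% = DMSO wells with GLD-1 and probe and 100% = wells lacking GLD-1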
# EBV gp42 inh = blocks Epstein-Barr virus glycoprotein 42 binding; Fluorescence polarization binding assay, mP read-out; inhibition, % (tested at 21.74 µM); 220,000 compounds, 0.42% hits; AID 1085; in the data active = inhibition above about 50%
# Target sequence (Q1HVG2 whole entry, looked up): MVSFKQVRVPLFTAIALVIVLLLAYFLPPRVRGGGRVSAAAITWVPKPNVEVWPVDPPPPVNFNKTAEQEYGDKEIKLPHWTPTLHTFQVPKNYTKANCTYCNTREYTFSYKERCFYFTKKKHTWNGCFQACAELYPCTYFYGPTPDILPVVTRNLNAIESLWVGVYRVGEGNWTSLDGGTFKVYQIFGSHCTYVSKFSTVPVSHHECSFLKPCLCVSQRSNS
# MCL1 BIM primary = MCL1-BIM-BH3 interaction inhibition (human) | AID 2057 | GST-MCL1 / FITC-Bim-BH3 fluorescence polarization | inhibition, % at 10.9 µM | Q07820 | 320,000 compounds, 0.68% hits;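 active = inhibition above the mean inhibition of all tested compounds plus 3 SD, set per campaign, cut at about 40% in these data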;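 also: 0% = DMSO wells and 100% = unlabeled Bim-BH3 peptide control; higher means more loss of mP so more displacement of Bim peptide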
# E coli Lon inh = inhibitors of E. coli Lon protease | P0A9M0 | purified E. coli Lon protease, fluorescence polarization | inhibition, % at 7.94 µM | 360,000 compounds, 0.42% hits; in the data active = inhibition above about 13%, passing the limit was not always enough;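 also: 0% = enzyme with probe and DMSO and 100% = no enzyme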
# BCLXL inh confirm = Bcl-xL (human) inhibition, MCL1 counter-screen confirmation; shares compounds with MCL1 BIM primary; GST-Bcl-xL / FITC-Bim BH3 peptide FP binding; inhibition, % at 10.9 µM; 1,700 compounds, 54% hits; AID 2166;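 active = inhibition above a cutoff equal to the mean inhibition of all tested compounds plus 3 SD, cut at about 30% in these data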;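 also: 0% = DMSO wells and 100% = unlabeled Bim BH3 control peptide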
# MCL1 inh confirm = confirmation of human MCL1 and BIM-BH3 interaction inhibitors; 1,700 compounds, 61% hits; shares compounds with MCL1 BIM primary; AID 2168; GST-MCL1 / FITC-Bim-BH3 fluorescence polarization; inhibition, % at 10.9 µM;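 active = inhibition above the average of all tested compounds plus 3 SD, cut at about 40% in these data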;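 also: 0% = DMSO wells and 100% = unlabeled Bim-BH3 control peptide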
# Active calls of the source: *; ? = inconclusive; / = no result shown; + = active, no number.
SMILES,Bcl-xL primary,MEX-5 binding,GLD-1 TGE inh,EBV gp42 inh,MCL1 BIM primary,E coli Lon inh,BCLXL inh confirm,MCL1 inh confirm
CN1Cc2cnnn2-c2ccccc2C1c1ccccc1 (stereo not given),/,/,/,/,/,-2,/,/
COc1ccc(OC)c(N2C(=O)NC(=O)/C(=C/c3ccc([N+](=O)[O-])s3)C2=O)c1,26,-42*,-2,1,46*,-7,76*,108*
O=C1C=C2C=C[C@@H]3CC2(O1)[C@H]1CCCCN31,4,/,-1,/,125*,-2,3,4
COc1cc2c(cc1OC)C13CCN4C=C5CCOC6CC(=O)N2C1C6C5CC43 (stereo not given),/,/,/,/,/,-15,/,/
O=C1NC(=S)N(c2ccc(F)cc2)C(=O)/C1=C\c1ccoc1,/,/,/,-33,/,-214,/,/
CCN1C(=O)/C(=C\c2ccc([N+](=O)[O-])s2)C(=O)NC1=S,/,/,/,1,/,/,/,/
O=C1NC(=S)N(c2ccc(F)cc2)C(=O)/C1=C/c1ccco1,79*,-94*,1,/,68*,/,73*,62*
Cc1cc(N2CCCC2)ccc1C=C(C#N)C#N,119*,?,-70,85*,180*,-25,85*,108*
COc1ccc(OC)c(N2C(=O)/C(=C/c3ccco3)C(=O)NC2=S)c1,80*,-2,10,/,87*,/,71*,78*
Nc1c(C(=O)NCC2CCCO2)c2nc3ccccc3nc2n1Cc1ccco1 (stereo not given),57*,-1,35*,-4,58*,-41,7,3
CCN1C[C@]2(COC)CC[C@H](OC)[C@@]34C5C[C@H]6C(=O)C5[C@](O)(C[C@H]6OC)[C@@](O)(C(OC)C23)[C@@H]14 (stereo not given in full),-2,-1,1,/,0,-1,/,/
CC1CCC2[C@@H](C)C(=O)OC3O[C@]4(C)CCC1C32OO4 (stereo not given in full),5,-2,4,/,3,5,/,/
CCOc1ccc(-n2c(O)c(/C=C3\C=Nc4ccccc43)c(=O)[nH]c2=O)cc1,78*,-13,-23,/,79*,-77,6,-8
COc1ccc(N/N=C/c2c(O)n(-c3ccc(C)c(C)c3)c(=O)[nH]c2=O)cc1,51*,0,-12,-3,54*,-136,11,5
CN1C(=O)C(=Cc2cn(CC(=O)N3CCCC3)c3ccccc23)C(=O)N(C)C1=O,0,?,-5,/,-8,-25,/,/
CCN(C(=O)COC(=O)c1cn(C)c2ccccc12)c1ccc(F)cc1,4,/,3,/,6,1,/,/
CC(C)CN(CC(C)C)c1ccc(C=C2C(=O)NC(=S)NC2=O)cc1[N+](=O)[O-],19,-6,-3,-14,70*,4,42*,97*
O=C(Nc1ccc(F)cc1)OC1CN2CCC1CC2 (stereo not given),-2,1,1,-1,3,-10,/,/
C#C[C@]1(O)CC[C@H]2[C@@H]3CCC4=Cc5nc6nc7ccccc7n6cc5C[C@]4(C)[C@H]3CC[C@@]21C,51*,/,16,/,60*,-39,21,25
CCN1C(=O)NC(=O)/C(=C\c2cn(CC(=O)N3CCCCC3C)c3ccccc23)C1=O (stereo not given),105*,?,-6,/,81*,-37,162*,+
C[C@@H]1CN([C@@H](C)CO)C(=O)CCCn2nncc2CO[C@@H]1CN(C)C(=O)Oc1ccccc1,/,/,/,/,/,5,/,/
COc1ccc(N2C(=O)/C(=C/c3ccc(C)o3)C(=O)NC2=S)cc1,/,-7,/,/,/,-22,/,/
O=C1NC(=O)N(c2ccc(Cl)cc2)C(=O)/C1=C\c1ccc(Sc2nc3ccccc3[nH]2)o1,59*,1,-8,-24,74*,-27,30,64*
O=c1[nH]c(=O)n(-c2cccc3ccccc23)c(O)c1/C=N/N1CCCCCC1,-1,1,0,-8,-5,-9,/,/
